Assay results reported in PubChem BioAssay AID1159580 (chemical genetic matrix, 2015).
Several values for one entry are separate records, joined by “and”; a condition that tells them apart may be missing. Equal values may be shown once. About 2,000 (36%) of roughly 5,500 compounds were called active. Inconclusive results (about 18%) are left out. Rule as the data show it: active = normalized growth mostly below about 0.91 (no sharp cut-off); inconclusive = no clear call, values can overlap the other calls; inactive = mostly above about 0.92. The list shows a part of the results.

Assay: chemical genetic growth profiling, strain panel (AID 1159580);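 also: tested at 20 µM; growth read once vehicle control cultures reached saturation at 30 °C; 1 = growth at the plate median or of vehicle wells; lower values mean less growth of the strain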
Details: S. cerevisiae deletion strains, growth OD

Measured: normalized growth

CC(C)(C)NCC(O)c1ccc(O)c(CO)c1 (stereo not given)
inactive: locus YAL013W, strain DEP1, stronger effect = lower value 1 and 1.04 | locus YAL021C, strain ccr4, stronger effect = lower value 1.02 | locus YAL026C, strain drs2, stronger effect = lower value 1.02 | locus YAL030W, strain snc1, stronger effect = lower value 1.02 | locus YAL040C, strain CLN3, stronger effect = lower value 0.991 and 1.01 | locus YBL061C, strain skt5, stronger effect = lower value 1.02 | locus YBR009C, strain hhf1, stronger effect = lower value 0.998 | locus YBR021W, strain FUR4, stronger effect = lower value 1.01 | locus YBR023C, strain chs3, stronger effect = lower value 1.01 | locus YBR171W, strain sec66, stronger effect = lower value 1.02 | locus YBR229C, strain ROT2, stronger effect = lower value 1 | locus YBR231C, strain swc5, stronger effect = lower value 1.01 | locus YBR279W, strain paf1, stronger effect = lower value 1.01 | locus YCL011C, strain gbp2, stronger effect = lower value 0.998 | locus YCL016C, strain dcc1, stronger effect = lower value 1.02 | locus YCL029C, strain bik1, stronger effect = lower value 1.01 | locus YCL061C, strain MRC1 (second series), stronger effect = lower value 1 and 1.01 | locus YCL061C, strain MRC1, stronger effect = lower value 1 | locus YCL069W, strain vba3, stronger effect = lower value 1.02 | locus YCR088W, strain abp1, stronger effect = lower value 1.01 | locus YDL005C, strain med2, stronger effect = lower value 1.01 | locus YDL035C, strain GPR1, stronger effect = lower value 1.04 | locus YDL040C, strain nat1, stronger effect = lower value 1 | locus YDL074C, strain BRE1, stronger effect = lower value 1.06 | locus YDL101C, strain DUN1, stronger effect = lower value 1.01 | locus YDL134C, strain PPH21, stronger effect = lower value 1 | locus YDL185W, strain tfp1, stronger effect = lower value 1.02 | locus YDL192W, strain arf1, stronger effect = lower value 1.02 | locus YDR001C, strain nth1, stronger effect = lower value 1.01 | locus YDR069C, strain doa4, stronger effect = lower value 0.998 | locus YDR101C, strain arx1, stronger effect = lower value 0.972 | locus YDR137W, strain rgp1, stronger effect = lower value 1.01 | locus YDR150W, strain NUM1, stronger effect = lower value 1.01 | locus YDR159W, strain sac3, stronger effect = lower value 0.99 | locus YDR162C, strain NBP2, stronger effect = lower value 1.03 | locus YDR195W, strain ref2 0.99 | locus YDR297W, strain sur2, stronger effect = lower value 1.01 | locus YDR318W, strain mcm21, stronger effect = lower value 1.02 | locus YDR334W, strain swr1, stronger effect = lower value 0.995 | locus YDR335W, strain msn5, stronger effect = lower value 1.02 | locus YDR363W, strain ESC2, stronger effect = lower value 1.03 | locus YDR388W, stronger effect = lower value 1.02 | locus YDR392W, strain spt3, stronger effect = lower value 0.981 | locus YDR502C, strain sam2, stronger effect = lower value 1.02 | locus YEL003W, strain gim4, stronger effect = lower value 1.01 | locus YEL037C, strain rad23, stronger effect = lower value 1.01 | locus YEL061C, strain CIN8 (second series), stronger effect = lower value 1 | locus YEL061C, strain CIN8, stronger effect = lower value 1.01 | locus YER002W, strain NOP16, stronger effect = lower value 0.988 and 1.03 | locus YER015W, strain faa2, stronger effect = lower value 1.02 | locus YER016W, strain bim1, stronger effect = lower value 1.03 | locus YER110C, stronger effect = lower value 1.02 | locus YER111C, strain swi4, stronger effect = lower value 1.01 | locus YER155C, strain BEM2 (second series), stronger effect = lower value 0.982 | locus YER155C, strain BEM2, stronger effect = lower value 1.01 | locus YER167W, strain BCK2, stronger effect = lower value 1.02 | locus YFR010W, strain ubp6, stronger effect = lower value 1.01 | locus YGL078C, strain dbp3, stronger effect = lower value 1.03 | locus YGL086W, strain mad1, stronger effect = lower value 1.01 | locus YGL167C, strain pmr1, stronger effect = lower value 1.02 | locus YGL173C, strain kem1, stronger effect = lower value 1.01 | locus YGL227W, strain vid30, stronger effect = lower value 0.989 | locus YGL240W, strain doc1, stronger effect = lower value 1.02 | locus YGL248W, strain PDE1, stronger effect = lower value 0.998 | locus YGL253W, strain hxk2, stronger effect = lower value 1.01 | locus YGR078C, strain PAC10, stronger effect = lower value 1.02 | locus YGR135W, strain pre9, stronger effect = lower value 1.06 | locus YGR229C, strain SMI1, stronger effect = lower value 1.02 and 1.05 | locus YGR252W, strain gcn5, stronger effect = lower value 1.12 | locus YHR013C, strain ard1, stronger effect = lower value 1.01 | locus YHR027C, strain rpn1, stronger effect = lower value 1.01 | locus YHR030C, strain SLT2, stronger effect = lower value 1.01 and 1.03 | locus YHR079C, strain IRE1 (second series), stronger effect = lower value 1.01 | locus YHR079C, strain IRE1, stronger effect = lower value 1.03 | locus YHR094C, strain hxt1, stronger effect = lower value 1.02 | locus YHR129C, strain ARP1, stronger effect = lower value 1.02 | locus YHR142W, strain chs7, stronger effect = lower value 1 | locus YHR200W, strain rpn10, stronger effect = lower value 1.02 | locus YIL066C, strain RNR3, stronger effect = lower value 1.01 | locus YIL073C, strain SPO22, stronger effect = lower value 1.1 | locus YIL125W, strain kgd1, stronger effect = lower value 1.01 | locus YIR030C, strain dcg1, stronger effect = lower value 1.02 | locus YJL092W, strain hpr5, stronger effect = lower value 1.01 | locus YJL095W, strain BCK1 (second series), stronger effect = lower value 1.03 | locus YJL095W, strain BCK1, stronger effect = lower value 1.01 and 1.03 | locus YJL115W, strain asf1, stronger effect = lower value 1.04 | locus YJL129C, strain trk1, stronger effect = lower value 1 | locus YJL134W, strain LCB3, stronger effect = lower value 1.02 | locus YJL154C, strain vps35, stronger effect = lower value 1.02 | locus YJL164C, strain tpk1, stronger effect = lower value 1 | locus YJL166W, strain qcr8, stronger effect = lower value 0.999 | locus YJL168C, strain set2, stronger effect = lower value 1.01 | locus YJL187C, strain SWE1 (second series), stronger effect = lower value 0.996 | locus YJR043C, strain POL32, stronger effect = lower value 1.03 | locus YJR066W, strain TOR1, stronger effect = lower value 0.979
